Out of some 410,000 compounds screened, about 18,000 (4.4%) were called active. Another 7% or so got no clear call; they are omitted. The entries come from a sample that favours actives as a whole. Unmarked numbers belong to inactive results. No stated cut-off is given here; in the data, active means activity change below about -60%; inconclusive means no clear call, values can overlap the other calls; inactive means above about -39%.
Experiment: qHTS Assay for inhibitors of the human cytomegalovirus (HCMV)
Settings: HFF cells, HCMV-luciferase reporter, 72 h; at 57.5 µM; stronger effect = lower value
Text: NCGC Assay Overview: Infection with human cytomegalovirus (HCMV) continues to pose significant threats for pregnant women and immunocompromised hosts. HCMV causes serious morbidity and mortality in transplant recipients, and congenital HCMV is the leading infectious cause of mental retardation and deafness in children. In the 1990s, the annual costs associated with the disease burden of congenital CMV were estimated at around $2 billion. A HCMV vaccine is not available yet and HCMV therapies result in intolerable side effects and emergence of drug resistant viruses. […] Towards this goal we have developed and characterized a luciferase HCMV reporter that was initially used in 96 well plates and then optimized to 1536-well plates for utilization in screening of the MLSMR collection, the NGCG diversity collection and the NCGC Pharmaceutical Collection of approved and investigational drugs.
NCGC Assay Protocol Summary:
This is a cell-based assay for HCMV inhibition in HFFs cells. The screening used 2 compound doses and the HCMV-luciferase at MOI of 1 PFU/cell. Cells were treated and infected with HCMV. At 72 h post infection cell lysates were collected and luciferase activity was determined using the Glomax-Multi + Detection System (Promega, Madison, WI). Data were normalized to the controls for basal activity (buffer only) and known HCMV inhibitors Salinmoycin.
1536-well assay protocol for the assay:
(1) Add 3 ul CMV/HFF cell culture. 1000 cells/well in DMEM nirmal media.
(2) Incubate 16 hr at 37C.
(3) Add 23 nl control compound, 10uM of Salinomycin.
(4) Add 23 nl compounds in DMSO solution.
(5) Add 3 ul CMV suspension. Final 1 puf/ul, Virus stock 2000pfu/ul
(6) Incubate 72 hrs at 37C.
(7) Add 4 ul OneGlo Luc Reagent.
(8) Incubate 5 min at room temperature.
On the % scale 0 is the no-effect control and ±100 the full control effect.

**Q.** For `COC(=O)c1ccc(S(=O)(=O)N2CCC(c3nc4ccccc4o3)CC2)cc1`, which activity change, negative = inhibition is on record?
**A.** The activity change, negative = inhibition was -36.4%.

**Q.** With `CC(=O)Nc1ccc(NC(=O)CCN2C(=O)C3CC=CCC3C2=O)cc1` (stereo unspecified) as the molecule, how does the activity change, negative = inhibition read?
**A.** Its activity change, negative = inhibition is 19.5%.

**Q.** With `CC1=NN(Cc2ccccc2)C(=O)/C1=C/c1ccc(N(C)C)cc1` as the molecule, how does the activity change, negative = inhibition read?
**A.** Its activity change, negative = inhibition is -61.8% (active).

**Q.** For `COc1cc(NC(=O)c2cc([N+](=O)[O-])ccc2Br)ccc1NC(=O)c1ccco1`, which activity change, negative = inhibition is on record?
**A.** The activity change, negative = inhibition was -60.9% (active).

**Q.** Which activity change, negative = inhibition does the source give for `CCCN1CCc2nc(N3CCN(C)CC3)ncc2C1` here?
**A.** Its activity change, negative = inhibition is 0.276%.

**Q.** With `O=C(COc1ccc2ccc(=O)oc2c1)NCC(O)c1ccccc1` (stereo unspecified) as the molecule, how does the activity change, negative = inhibition read?
**A.** Its activity change, negative = inhibition is -6.86%.

**Q.** Which activity change, negative = inhibition does the source give for `CCCCN(CC)CCCNC(=O)CS(=O)(=O)Cc1nc(-c2cccc(OC)c2)oc1C` here?
**A.** Its activity change, negative = inhibition is 29.6%.

**Q.** With `COC(=O)[C@@H]1[C@@H](CO)[C@@H]2Cn3c(ccc(Br)c3=O)[C@H]1N2C(=O)c1cnccn1` as the molecule, how does the activity change, negative = inhibition read?
**A.** Its activity change, negative = inhibition is 13.3%.

**Q.** With `CCNC(=O)COC(=O)CCNC(=O)c1cccc(C)c1` as the molecule, how does the activity change, negative = inhibition read?
**A.** Its activity change, negative = inhibition is -28.9%.

**Q.** With `Cc1ccc(OCCSc2nc3ccc(NC(=O)COc4ccc(C)cc4)cc3s2)cc1` as the molecule, how does the activity change, negative = inhibition read?
**A.** The activity change, negative = inhibition was 7.69%.

**Q.** Which activity change, negative = inhibition does the source give for `COc1cc(CNC(=O)c2cc3n(n2)CCCN(Cc2cccc(F)c2)C3=O)cc(OC)c1OC` here?
**A.** The activity change, negative = inhibition was -12.3%.

**Q.** Which activity change, negative = inhibition does the source give for `Cc1[nH]c(=O)c(C(=O)/C=C/c2ccccc2)c2c1CCCC2` here?
**A.** The activity change, negative = inhibition was -104% (active).

**Q.** With `Cc1ccc(NC(=O)C(=O)NCC(c2cccnc2)N2CCOCC2)cc1` (stereo unspecified) as the molecule, how does the activity change, negative = inhibition read?
**A.** Its activity change, negative = inhibition is -12.5%.

**Q.** With `Cc1ccc(F)cc1NC(=O)CCSc1nc(-c2ccco2)cc(C(F)(F)F)n1` as the molecule, how does the activity change, negative = inhibition read?
**A.** The activity change, negative = inhibition was -17%.

**Q.** For `Cn1ccc(=Nc2ccc(NC(=O)c3ccc(N=c4ccn(C)c5ccc([N+](=O)[O-])cc45)cc3)cc2)cc1`, which activity change, negative = inhibition is on record?
**A.** The activity change, negative = inhibition was -96.1% (active).

**Q.** For `Fc1ccc(OCc2nn3c(Cn4nnc5ccccc54)nnc3s2)cc1`, which activity change, negative = inhibition is on record?
**A.** Its activity change, negative = inhibition is -1.96%.

**Q.** For `COC(=O)C1(C)CC1(c1ccccc1)c1ccccc1` (stereo unspecified), which activity change, negative = inhibition is on record?
**A.** The activity change, negative = inhibition was 13.4%.

**Q.** For `COCCNc1nc(-n2nc(C)cc2C)nc2sc3c(c12)CCCC3`, which activity change, negative = inhibition is on record?
**A.** The activity change, negative = inhibition was -6.15%.

**Q.** For `CC(=O)Nc1ccc(NC(=O)CCCc2nc(-c3ccc(C(C)(C)C)cc3)no2)cc1`, which activity change, negative = inhibition is on record?
**A.** The activity change, negative = inhibition was -87.3% (active).

**Q.** With `O=C(c1ccc(CN2CCOCC2)cc1)N1CCN(c2ccccc2F)CC1` as the molecule, how does the activity change, negative = inhibition read?
**A.** The activity change, negative = inhibition was 16.2%.

**Q.** With `Cc1cc(C)cc(NS(=O)(=O)c2ccc(-c3cc(C)no3)s2)c1` as the molecule, how does the activity change, negative = inhibition read?
**A.** Its activity change, negative = inhibition is 0%.

**Q.** For `COc1ccc(Cl)cc1NC(=O)CSc1nc(-c2cccs2)cc(C(F)(F)F)n1`, which activity change, negative = inhibition is on record?
**A.** Its activity change, negative = inhibition is -23.8%.

**Q.** Which activity change, negative = inhibition does the source give for `COc1ccc(C(F)(F)F)cc1N/C=C\c1nnnn1-c1ccc(C)cc1` here?
**A.** The activity change, negative = inhibition was 34.7%.

**Q.** With `Cc1cccc(N2CCN(C3=C(c4ccccc4)C(=O)c4ccccc43)CC2)c1C` as the molecule, how does the activity change, negative = inhibition read?
**A.** Its activity change, negative = inhibition is -15.5%.

**Q.** For `O=C(NC1CCCCCC1)C1CCN(C(=O)c2ccc(Cl)cc2)CC1`, which activity change, negative = inhibition is on record?
**A.** Its activity change, negative = inhibition is -37.2%.

**Q.** With `CCSc1ccccc1C(=O)NCc1ccc(OC)cc1` as the molecule, how does the activity change, negative = inhibition read?
**A.** Its activity change, negative = inhibition is -19.4%.
